Results on ten compounds are retold here after PubChem BioAssay (NCATS).

SMILES strings stand for the structures. Inconclusive results are not listed. Unmarked numbers belong to inactive results. Calls of active or inactive are those of the source. Calls come from the whole dose curve.

A short description of one assay: Primary qHTS for inhibitors of MERS-S pseudo-typed particle cell entry (AID 1479149). For activity change, negative = inhibition: % is set by controls: 0 for no effect and ±100 for the full control effect. Note: nearly all actives have a fitted effect of over 60% in size. The following applies: MERS-S pseudotyped particle entry, luciferase; series mostly up to 57.1 µM; activity change, negative = inhibition: at the top concentration.
Turning to `CCCCCC[C@@H](O)C/C=C\CCCCCCCC(=O)O`, the compound was classed as inactive. With `Cc1ncc(C[n+]2csc(CCO)c2C)c(N)n1`, the outcome was inactive. For the compound `CC#CCn1c(N2CCC[C@@H](N)C2)nc2c1c(=O)n(Cc1nc(C)c3ccccc3n1)c(=O)n2C`, the “activity change, negative = inhibition” value is 4.54%.

A further assay is described as follows: Primary qHTS for Vero E6 cytotoxicity: counterscreen for inhibitors of SARS-S pseudo-typed particle cell entry (AID 1479150). For activity change, negative = cytotoxicity: % is set by controls: 0 for no effect and ±100 for the full control effect. The following applies: cell viability; series mostly up to 57.1 µM; activity change, negative = cytotoxicity: at the top concentration.
For `CCCCCC[C@@H](O)C/C=C\CCCCCCCC(=O)O`, the “activity change, negative = cytotoxicity” value is -12.6%. With `Cc1ncc(C[n+]2csc(CCO)c2C)c(N)n1`, the call was inactive. For `CC#CCn1c(N2CCC[C@@H](N)C2)nc2c1c(=O)n(Cc1nc(C)c3ccccc3n1)c(=O)n2C`, the “activity change, negative = cytotoxicity” value was 3.18%.

The next assay is described as follows: Confirmatory qHTS for activators (rescue) of SARS-CoV-2 Cytopathic Effect (CPE) (AID 1508606). Note: potency is the fitted concentration of half-maximal effect; nearly all actives have a fitted effect of over 70% in size. The following applies: Vero E6 SARS-CoV-2 CPE rescue, viability luminescence; series mostly up to 20 µM; CPE rescue (activation): at the top concentration.
With `CC(C)(C)Cn1c(N)nc2ccc(-c3[nH]c(C(C)(C)C)nc3-c3ccc(F)cc3)nc21`, the Potency was 1.58 µM (active).

With `NC(=O)c1cccc2cn(-c3ccc([C@@H]4CCCNC4)cc3)nc12`, the Potency was 11.2 µM (active).

Regarding `CC(C)(N)c1ccc(-c2nc3ccccc3nc2-c2ccccc2)cc1`, the Potency is 10 µM (active).

Another assay can be described thus: Cytotoxicity counterscreen for inhibitors of SARS-CoV-2 cell entry (AID 1645845). For activity change, negative = cytotoxicity: % is set by controls: 0 for no effect and ±100 for the full control effect. Note: nearly all actives have a fitted effect of over 50% in size. Particulars: cell viability (SARS-CoV-2 entry assay cells); series mostly up to 57.1 µM; activity change, negative = cytotoxicity: at the top concentration. A digest of the protocol: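 After a 15 min room-temperature ATPLite 1step step, luminescence reflected ATP remaining in HEK293-ACE2 cells exposed to compound for 1 h plus 48 h at 37 C, with percent activity set by cell and no-cell controls.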
In the case of `COc1cc2c(cc1OC)CN(CCc1ccc(NC(=O)c3cc(OC)c(OC)cc3NC(=O)c3cnc4ccccc4c3)cc1)CC2`, the result was inactive. For `Cc1cc(OCCCS(C)(=O)=O)cc(C)c1-c1cccc(COc2ccc3c(c2)OC[C@H]3CC(=O)O)c1`, the “activity change, negative = cytotoxicity” value is -25.4%. Still for that read-out and setting: in the case of `CC(C)(N)c1ccc(-c2nc3ccccc3nc2-c2ccccc2)cc1` it was 1.91%; in that of `CCCCCC[C@@H](O)C/C=C\CCCCCCCC(=O)O`, -7.91%; in that of `Cc1ncc(C[n+]2csc(CCO)c2C)c(N)n1`, 3.66%. In the case of `COc1ccc(-c2cc3nccn3c(Nc3ncccc3C(N)=O)n2)cc1OC`, the “activity change, negative = cytotoxicity” value was 4.09%. `CC#CCn1c(N2CCC[C@@H](N)C2)nc2c1c(=O)n(Cc1nc(C)c3ccccc3n1)c(=O)n2C`: the Potency result is “inactive”.

In the case of `COc1cc2ncn(-c3cc(OCc4ccccc4S(C)(=O)=O)c(C#N)s3)c2cc1OC`, the “activity change, negative = cytotoxicity” value is -1.72%.
